These sequences were tested against Interleukin-8 (IL8, CXCL8), C-terminal His-tagged (Homo sapiens, UniProt P10145 SEQ:1-72) (assay: competition; competition TR-FRET; L1 mutant). Settings: tags: C-terminal 6xHis (Sino Biological); ssRNA; 2'-F G, 2'-OMe A/C/U, 5' C6NH2, 3' idT.
Procedure: Activity of each of these variants were tested using a time resolved competition TR-FRET assay in which the labeled parent Aptamer 3 was competed with increasing concentrations of unlabeled variants for binding to IL8 (FIG. 14). Briefly, 2-fold dilutions of thermally equilibrated aptamers were made in TR-FRET Buffer (50 mM MOPS, pH 7.4, 125 mM NaCl, 5 mM KCl, 50 μM CHAPS, 0.1 mg/mL BSA, 1 mM CaCl₂, and 1 mM MgCl₂). 5 μL of aptamer or control solution was added to 5 μl mix of 10 nM C-terminal His-tagged-IL8, 60 nM ALEXA FLUOR® 647-labeled Aptamer, and 5 nM anti-His-Eu (Perkin Elmer) in a black wall low volume 384 well plate (Greiner). For control, 5 μl of 1000-fold excess of unlabeled parent aptamer or 5 μl TR-FRET buffer alone was added to the mix of ALEXA FLUOR® 647-labeled aptamer, His-IL8, and anti-His-Eu. The plate was covered with a plate seal and subsequently incubated in the dark for 1 hour at room temperature. The plate was read on a Biotek CYTATION™ 5 plate reader. Samples were excited at 330 nm and fluorescent values were collected at 665 nm. Data analysis was performed by subtracting the background value and plotting as percent inhibition, normalized to baseline in the absence of competitor. The values were fit by [Inhibitor] vs. response—Variable slope (four parameters) using GraphPad Prism Version 7.0 and then normalized to aptamer control to obtain an IC₅₀ relative to parent aptamer. Data is presented as log values of relative IC₅₀.
To confirm the sequence conservation of this loop, variants of Aptamer 32 were made (4 base pair S1 version of parent Aptamer 8) where each position of L1 was individually replaced with the other 3 bases and tested for binding in the competition TR-FRET assay.

Binding signal, > 10 fold worse than Aptamer 8:
CGGUGGCAAAUGUGAGAUGGGUUGCCG
CGGUGAGAAAUGUGAGAUGGGUUGCCG
CGGUAGGAAAUGUGAGAUGGGUUGCCG
CGGUGGUAAAUGUGAGAUGGGUUGCCG
CGGUGCGAAAUGUGAGAUGGGUUGCCG
CGGUGUGAAAUGUGAGAUGGGUUGCCG
CGGUGGGGAAUGUGAGAUGGGUUGCCG
CGGUGGAAAAUGUGAGAUGGGUUGCCG
CGGUCGGAAAUGUGAGAUGGGUUGCCG
CGGUGGGUAAUGUGAGAUGGGUUGCCG
CGGUGGGCAAUGUGAGAUGGGUUGCCG
CGGUUGGAAAUGUGAGAUGGGUUGCCG
